From PubChem
Pf Dd2 growth: inhibitors of Plasmodium falciparum Dd2 growth. Potency, µM (top dose mostly 28.9 µM), hits mostly inhibitors. P. falciparum Dd2 growth, SYBR Green, 72 h. 120,000 compounds, 4.3% hits; active means well fitted inhibition curve with a large enough effect; further: nearly all actives have a fitted effect of over 65% in size
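Infected erythrocytes (Dd2, 0.3% parasitemia, 2.5% hematocrit final) are added to compound in RPMI-1640/Albumax II medium, grown 72 h at 37C in low oxygen, then lysed with saponin/Triton-X containing SYBR Green and read by fluorescence.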
Numbers stand for hits; [ ] = another dose, or the depositor's remark. This excerpt belongs to a sample that is enriched for hits.

`Cn1nccc1C(=O)NCC1Cn2cccc2CN1Cc1ccccc1` (stereo not given) gave Pf Dd2 growth inactive.
`CC(C)(C)CC(=O)Nc1nc2c(s1)C[C@@H]1[C@](C)(CO)[C@H](O)CC[C@@]1(C)[C@@H]2CC(=O)NCc1ccco1` gave Pf Dd2 growth inactive.
N#Cc1ccc(C(=O)Nc2ccc3c(c2)N(C2CCCC2)C(=O)c2ccccc2S3)cc1 was read as Pf Dd2 growth 11.2µM.
For Cc1ccc(-c2onc(C)c2C)cc1S(=O)(=O)N1CCN(c2ccccc2F)CC1 the results were Pf Dd2 growth inactive.
Cc1ccc(C)c(NC(=O)Cn2nc3c(cc2=O)CCCCC3)c1 was read as Pf Dd2 growth inactive.
For O=C1c2c(nc(COc3cccnc3)n2Cc2ccccc2)NCCN1CCOc1ccccc1 the results were Pf Dd2 growth inactive.
`Cc1noc([C@@H]2CC(F)(F)CN2C(=O)c2ccc(F)cn2)n1` gave Pf Dd2 growth inactive.
For COc1ccc(N2CCN(CCCNC(=O)c3ccc4nc(N5CCCCC5)sc4c3)CC2)cc1 the results were Pf Dd2 growth inactive.
For Nc1ccc(-c2cccc(CN3CCCC3)c2)cc1 the results were Pf Dd2 growth inactive.
For Fc1ccc(-c2nc(Nc3cccc(C(F)(F)F)c3)nc3c2COc2ccccc2-3)cc1 the results were Pf Dd2 growth 10µM.
COc1ccccc1NC(=O)CSc1nc(-c2ccc(C)cc2)nc2c1Cc1c(CO)cnc(C)c1O2 was read as Pf Dd2 growth inactive.
Cc1cnc(CC2CCCN(C(=O)COc3ccccc3)C2)n1Cc1ccc(F)cc1 (stereo not given) was read as Pf Dd2 growth inactive.
`CC(=O)N1CCC(N2CCOC[C@H]2c2ncc(-c3ccc(S(C)(=O)=O)cc3)[nH]2)CC1` gave Pf Dd2 growth inactive.
For Cc1cc(C(=O)N2CCC(N3CC4CC(C3)[C@H]3CCCC(=O)N3C4)CC2)n(C)n1 (stereo not given in full) the results were Pf Dd2 growth inactive.
`COC1C(=O)N(C2CCN(C(=O)c3cnccc3C)CC2)C12CCOCC2` (stereo not given) gave Pf Dd2 growth inactive.
CCOc1ccccc1NC(=O)N1CCC(Cc2noc(C3CCOCC3)n2)C1 (stereo not given) was read as Pf Dd2 growth 7.9µM.
CCCN(C(=O)c1cc2c(=O)[nH]c3ccc(C)cc3c2s1)c1ccc(CC)cc1 was read as Pf Dd2 growth inactive.
Screening O=C(NCCOc1ccccc1)c1nc2c(o1)CCN(Cc1cccs1)CC2 returned Pf Dd2 growth inactive.
For CC(C)CNc1nccc(C2(c3ccccc3Cl)CCNCC2)n1 the results were Pf Dd2 growth 5.01µM.
Cn1nc(C(=O)N2C[C@@H](CO)[C@H](c3ccccn3)C2)c2ccccc21 was read as Pf Dd2 growth inactive.
For O=C(NCc1ccc(Cl)nc1)c1cc2cccnn2n1 the results were Pf Dd2 growth inactive.
Cc1nc([C@@H]2CN(C(=O)c3ccc(Cn4ccnc4)o3)C[C@H]2C(N)=O)n[nH]1 was read as Pf Dd2 growth inactive.
For Cc1ccc(Oc2c(C(F)(F)F)oc3c(CN4CCC(C)CC4)c(O)ccc3c2=O)cc1 the results were Pf Dd2 growth 1µM.
`CCNC(=O)NCCc1ncc(C)n1CC1CC1` gave Pf Dd2 growth inactive.
`CCOCc1nc(C2CCCN(C(=O)Cc3cccc(C)c3)C2)no1` (stereo not given) gave Pf Dd2 growth inactive.
Screening Cc1ccc(N2CC(c3noc(-c4cc(F)ccc4Cl)n3)CC2=O)cc1 (stereo not given) returned Pf Dd2 growth inactive.
COC1CCN(S(=O)(=O)N2CCCC(C)(c3ccccc3)C2)CC1 (stereo not given) was read as Pf Dd2 growth inactive.
Cc1cccc(C)c1-n1ncc(C(=O)O)c1C1CCN(C(=O)OC(C)(C)C)CC1 was read as Pf Dd2 growth inactive.
Cc1ccc(-n2c(C3CCN(C(=O)c4cccc(N(C)C)c4)CC3)n[nH]c2=O)cc1 was read as Pf Dd2 growth inactive.
`CC(C)Oc1cccc(-c2n[nH]c3c2CC(=O)N(CCOc2ccccc2)C3)c1` gave Pf Dd2 growth 8.9µM.
`CNC(=O)CCNc1c(-c2cccc(F)c2)nc2cnccn12` gave Pf Dd2 growth inactive.
`COCCN1C(=O)CS(=O)C12CCN(S(=O)(=O)c1ccc(F)cc1)CC2` (stereo not given) gave Pf Dd2 growth inactive.
For CNC(=O)c1cc(Nc2nnc(-c3ccc(O)cc3)c3ccccc23)ccc1OC the results were Pf Dd2 growth inactive.
Screening Cc1cnc(C2CCC2)n1C1CCN(C(=O)C2(c3ccccc3)CC2)CC1 returned Pf Dd2 growth 13µM.
`CCn1cc(CN(C)C2CCc3nn(CC4CC4)c(=O)n3CC2)c(C)n1` (stereo not given) gave Pf Dd2 growth inactive.
For CN(Cc1ccccc1)C(=O)C1COC2(CCN(C(=O)CC(C)(C)C)CC2)N1C(=O)c1ccccc1 (stereo not given) the results were Pf Dd2 growth inactive.
`Cn1nccc1C(=O)N1CCC(c2cc(-c3ccc(F)cc3)n[nH]2)CC1` gave Pf Dd2 growth inactive[5.79 µM].
